About 7,900 targets were measured; listed, in parts, are those with a hit and a random draw of the rest. About 0.6% of all pairs of compound and target were hits.
Tests used:
Assay in all cases: log2 fold change, soluble protein after heating vs DMSO (PISA); higher = thermal stabilisation; K562 cells, 10 uM, 30 min; active = over 0.2 and 3.5 SD of the protein, either way, in both replicates (recomputed)
saracatinib = compound: CN1CCN(CCOc2cc(OC3CCOCC3)c3c(Nc4c(Cl)ccc5c4OCO5)ncnc3c2)CC1 [saracatinib]
How it was run: (§1)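 K562 cells at 2×10^6 cells/mL were treated with 10 μM compound for 30 min. Aliquots were heated for 3 min across 48°C-58°C, pooled, and extracted in PBS with 0.5% NP-40 at 4°C; soluble protein was the supernatant after 21,000xg for 90 min. Soluble protein was quantified by TMTpro 16plex LC-MS/MS with channel sums equalised, and reported as log2 fold change in thermal stability against DMSO controls, with values from duplicates.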

sotrastaurin = compound: CN1CCN(c2nc(C3=C(c4c[nH]c5ccccc45)C(=O)NC3=O)c3ccccc3n2)CC1 [sotrastaurin]
How it was run: as §1

alvocidib = compound: CN1CC[C@H](c2c(O)cc(O)c3c(=O)cc(-c4ccccc4Cl)oc23)[C@H](O)C1 [alvocidib]
How it was run: as §1

Tubastatin A = compound: CN1CCc2c(c3ccccc3n2Cc2ccc(C(=O)NO)cc2)C1 [Tubastatin A]
How it was run: as §1

[1] = compound: CNC(=O)C1=CC=CC=C1NC2=NC(=NC=C2Cl)NC3=C(C=C(C=C3)N4CCOCC4)OC
How it was run: as §1

[2] = compound: CNc1nc(-c2ccc3c(N)n[nH]c3c2)cc(N2C[C@@H](C(=O)NC3CCCCC3)CC[C@H]2C)n1
How it was run: as §1

defactinib = compound: CNC(=O)c1ccc(Nc2ncc(C(F)(F)F)c(NCc3nccnc3N(C)S(C)(=O)=O)n2)cc1 [defactinib]
How it was run: as §1

rucaparib = compound: CNCc1ccc(-c2[nH]c3cc(F)cc4c3c2CCNC4=O)cc1 [rucaparib]
How it was run: as §1

encorafenib = compound: COC(=O)N[C@@H](C)CNc1nccc(-c2cn(C(C)C)nc2-c2cc(Cl)cc(NS(C)(=O)=O)c2F)n1 [encorafenib]
How it was run: as §1

[3] = compound: COC(=O)[C@H](CCSC)NC(=O)C1=C(C=C(C=C1)NC[C@H](CS)N)C2=CC=CC=C2
How it was run: as §1

Measured: log2 fold change

RABGAP1L isoform 5 (UniProt Q5R372)
inactive: saracatinib -0.027 | sotrastaurin 0.017 | alvocidib -0.053 | Tubastatin A -0.056 | [1] -0.014 | [2] -0.071

RPS9 (UniProt P46781)
inactive: saracatinib -0.044 | sotrastaurin -0.015 | alvocidib 0.237 | Tubastatin A 0.119 | [1] 0.083 | defactinib 0.226 | rucaparib 0.108 | [2] 0.095 | encorafenib 0.118 | [3] -0.027

RPP25L (UniProt Q8N5L8)
inactive: saracatinib -0.079 | sotrastaurin -0.087 | alvocidib 0.061 | Tubastatin A 0.026 | [1] 0.062 | defactinib 0.002 | rucaparib -0.032 | [2] -0.158 | encorafenib 0.014 | [3] 0.058

RABGAP1L isoform 3 (UniProt Q5R372)
inactive: saracatinib 0.063 | sotrastaurin -0.042 | alvocidib -0.001 | Tubastatin A -0.059 | [1] 0.018 | defactinib -0.055 | rucaparib -0.05 | [2] -0.005 | encorafenib 0.078 | [3] 0.035

RBM12 (UniProt Q9NTZ6)
inactive: saracatinib -0.04 | sotrastaurin -0.12 | alvocidib -0.191 | Tubastatin A 0.074 | [1] 0.008 | defactinib -0.27 | rucaparib -0.109 | [2] -0.02 | encorafenib 0.061 | [3] -0.052

RAC1 (UniProt P63000)
inactive: saracatinib 0.097 | sotrastaurin -0.041 | alvocidib -0.031 | Tubastatin A 0.057 | [1] -0.009 | defactinib -0.012 | rucaparib 0.075 | [2] 0.043 | encorafenib -0.064 | [3] -0.037

RPS6KA2 isoform 2 (UniProt Q15349)
Sequence of UniProt Q15349 (Q15349 whole entry, looked up): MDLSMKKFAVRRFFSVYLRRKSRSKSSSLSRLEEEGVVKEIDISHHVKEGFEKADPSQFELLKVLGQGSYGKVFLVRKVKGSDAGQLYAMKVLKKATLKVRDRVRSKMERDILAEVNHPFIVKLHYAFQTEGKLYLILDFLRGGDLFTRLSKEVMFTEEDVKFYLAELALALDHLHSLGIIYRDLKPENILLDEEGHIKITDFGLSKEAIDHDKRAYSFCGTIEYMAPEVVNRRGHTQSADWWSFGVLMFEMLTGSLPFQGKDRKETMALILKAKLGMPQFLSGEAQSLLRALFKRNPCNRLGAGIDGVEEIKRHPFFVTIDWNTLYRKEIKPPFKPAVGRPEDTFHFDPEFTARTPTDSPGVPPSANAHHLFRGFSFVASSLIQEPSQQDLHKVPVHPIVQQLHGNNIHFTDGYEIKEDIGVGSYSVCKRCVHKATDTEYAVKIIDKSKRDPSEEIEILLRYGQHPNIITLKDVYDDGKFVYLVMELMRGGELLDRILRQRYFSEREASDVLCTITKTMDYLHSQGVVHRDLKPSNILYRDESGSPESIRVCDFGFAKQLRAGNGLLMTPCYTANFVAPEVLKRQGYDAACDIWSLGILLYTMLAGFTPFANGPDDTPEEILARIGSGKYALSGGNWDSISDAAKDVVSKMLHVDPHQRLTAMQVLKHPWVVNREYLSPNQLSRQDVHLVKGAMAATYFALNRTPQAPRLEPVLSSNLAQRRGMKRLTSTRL
inactive: saracatinib 0 | sotrastaurin -0.049 | alvocidib -0.019 | Tubastatin A -0.01 | defactinib -0.209 | rucaparib -0.049 | [2] -0.08 | encorafenib 0.014 | [3] -0.009
active: [1] -0.422

SIK3 (UniProt H0Y4E8)
inactive: saracatinib 0.027 | sotrastaurin 0.157 | alvocidib -0.007 | Tubastatin A 0.064 | [1] -0.009 | defactinib -0.072 | rucaparib 0.023 | [2] -0.114 | encorafenib 0.056 | [3] 0.01

SAMD4B (UniProt Q5PRF9)
Sequence of UniProt Q5PRF9 (Q5PRF9 whole entry, looked up): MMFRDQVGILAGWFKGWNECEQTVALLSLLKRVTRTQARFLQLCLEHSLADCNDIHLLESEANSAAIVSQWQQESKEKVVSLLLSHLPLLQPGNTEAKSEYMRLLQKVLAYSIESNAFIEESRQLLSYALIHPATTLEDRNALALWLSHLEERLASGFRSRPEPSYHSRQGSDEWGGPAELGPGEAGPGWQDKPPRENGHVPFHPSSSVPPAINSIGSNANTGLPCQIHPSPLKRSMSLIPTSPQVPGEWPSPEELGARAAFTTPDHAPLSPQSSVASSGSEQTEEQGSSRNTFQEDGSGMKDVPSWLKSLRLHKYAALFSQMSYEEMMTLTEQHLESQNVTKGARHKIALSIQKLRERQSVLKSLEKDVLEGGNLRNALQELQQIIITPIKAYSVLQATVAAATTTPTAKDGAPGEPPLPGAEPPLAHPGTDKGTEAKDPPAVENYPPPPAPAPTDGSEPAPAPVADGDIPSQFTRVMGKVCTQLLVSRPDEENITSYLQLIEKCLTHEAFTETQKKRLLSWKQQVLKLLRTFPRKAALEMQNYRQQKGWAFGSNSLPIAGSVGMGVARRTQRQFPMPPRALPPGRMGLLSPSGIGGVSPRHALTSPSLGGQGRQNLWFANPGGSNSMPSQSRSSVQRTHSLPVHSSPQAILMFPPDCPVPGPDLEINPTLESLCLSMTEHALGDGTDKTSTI
inactive: saracatinib -0.349 | sotrastaurin -0.036 | alvocidib -0.059 | Tubastatin A 0.167 | [1] -0.132 | [2] 0.096

RAB9A (UniProt P51151)
inactive: saracatinib 0.015 | sotrastaurin 0.02 | alvocidib -0.04 | Tubastatin A -0.018 | [1] -0.054 | defactinib 0 | rucaparib -0.017 | [2] -0.02 | encorafenib -0.012 | [3] -0.013

RPS25 (UniProt P62851)
inactive: saracatinib -0.052 | sotrastaurin 0.007 | alvocidib 0.178 | Tubastatin A 0.094 | [1] 0.095 | defactinib 0.184 | rucaparib 0.124 | [2] 0.076 | encorafenib 0.01 | [3] 0.024

SDHC (UniProt Q99643)
Sequence of UniProt Q99643 (Q99643 whole entry, looked up): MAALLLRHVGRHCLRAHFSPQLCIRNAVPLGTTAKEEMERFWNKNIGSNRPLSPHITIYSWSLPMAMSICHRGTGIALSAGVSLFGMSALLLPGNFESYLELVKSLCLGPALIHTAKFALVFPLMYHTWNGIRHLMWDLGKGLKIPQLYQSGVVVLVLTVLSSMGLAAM
inactive: saracatinib 0.074 | sotrastaurin -0.201 | alvocidib -0.006 | Tubastatin A -0.134 | [1] 0.04 | defactinib -0.062 | rucaparib -0.012 | [2] -0.159 | encorafenib 0.029 | [3] 0.159

ROMO1 (UniProt P60602)
Sequence of UniProt P60602 (P60602 whole entry, looked up): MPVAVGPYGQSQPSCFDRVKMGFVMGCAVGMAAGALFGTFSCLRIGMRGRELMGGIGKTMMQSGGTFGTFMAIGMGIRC
inactive: saracatinib 0.022 | sotrastaurin -0.091 | alvocidib 0.023 | Tubastatin A 0.048 | [1] 0.013 | rucaparib -0.038 | [2] -0.012 | encorafenib 0.026

RBM4 (UniProt Q9BWF3)
inactive: saracatinib 0.024 | sotrastaurin -0.1 | alvocidib -0.037 | Tubastatin A 0.017 | [1] -0.052 | defactinib -0.055 | rucaparib 0.157 | [2] -0.036 | encorafenib 0.063 | [3] 0.025

RPS14 (UniProt P62263)
inactive: saracatinib 0.027 | sotrastaurin -0.003 | alvocidib 0.166 | Tubastatin A 0.123 | [1] 0.056 | defactinib 0.113 | rucaparib 0.107 | [2] 0.069 | encorafenib 0.013 | [3] -0.084

SCO2 (UniProt O43819)
inactive: saracatinib 0.034 | sotrastaurin 0.087 | alvocidib 0.006 | Tubastatin A 0.016 | [1] -0.042 | defactinib 0.017 | rucaparib 0.087 | [2] -0.004 | encorafenib 0.003 | [3] -0.124

RPS18 (UniProt P62269)
inactive: saracatinib -0.022 | sotrastaurin 0.039 | alvocidib 0.2 | Tubastatin A 0.105 | [1] 0.071 | defactinib 0.21 | rucaparib 0.152 | [2] 0.041 | encorafenib 0.008 | [3] 0.04

RBBP6 (UniProt Q7Z6E9)
inactive: sotrastaurin 0.11 | alvocidib -0.17 | Tubastatin A 0.074 | [1] -0.006 | defactinib -0.056 | rucaparib 0.067 | encorafenib 0.055 | [3] 0.04

SDC3 (UniProt O75056)
Sequence of UniProt O75056 (O75056 whole entry, looked up): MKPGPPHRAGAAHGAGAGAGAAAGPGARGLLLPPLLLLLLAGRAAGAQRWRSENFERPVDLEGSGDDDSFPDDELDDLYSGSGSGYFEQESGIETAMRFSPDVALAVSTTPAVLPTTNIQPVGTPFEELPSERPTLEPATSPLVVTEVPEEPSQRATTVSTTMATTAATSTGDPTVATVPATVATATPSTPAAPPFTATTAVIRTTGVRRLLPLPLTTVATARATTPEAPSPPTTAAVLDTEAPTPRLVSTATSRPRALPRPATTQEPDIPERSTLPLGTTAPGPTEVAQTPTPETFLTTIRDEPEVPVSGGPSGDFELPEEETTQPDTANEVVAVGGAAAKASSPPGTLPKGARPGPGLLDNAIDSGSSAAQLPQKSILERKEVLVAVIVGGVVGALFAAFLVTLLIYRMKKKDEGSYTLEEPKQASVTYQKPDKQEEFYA
inactive: saracatinib -0.251 | sotrastaurin -0.074 | alvocidib 0.051 | Tubastatin A 0.163 | defactinib -0.004 | rucaparib -0.513 | [2] 0.036 | encorafenib 0.125 | [3] 0.034

SDCBP isoform 2 (UniProt O00560)
inactive: saracatinib -0.175 | sotrastaurin 0.042 | Tubastatin A -0.301 | [1] 0.115 | rucaparib -0.036 | encorafenib 0.032
active: [2] -0.756

RAD50, A0A494C0Y7
inactive: saracatinib -0.101 | sotrastaurin 0.048 | alvocidib -0.026 | Tubastatin A -0.079 | defactinib -0.146 | rucaparib -0.206 | [2] 0.198 | encorafenib 0.15 | [3] -0.055

SCYL3 isoform 2 (UniProt Q8IZE3)
inactive: saracatinib 0.014 | alvocidib 0.142 | Tubastatin A -0.063 | [1] -0.042 | defactinib -0.014 | rucaparib 0.06 | [2] -0.009 | encorafenib 0.021 | [3] -0.025

RICTOR isoform 3 (UniProt Q6R327)
active: sotrastaurin 0.708
inactive: saracatinib 0.087 | Tubastatin A 0.092 | [1] 0.114 | rucaparib -0.128 | [2] 0.154 | encorafenib 0.068

RPS3 (UniProt E9PJN9)
inactive: saracatinib -0.069 | Tubastatin A 0.105 | rucaparib 0.064 | [2] -0.028 | encorafenib 0.052

SCLT1 (UniProt Q96NL6)
inactive: saracatinib 0.073 | sotrastaurin -0.095 | alvocidib 0 | Tubastatin A 0.116 | defactinib -0.047 | [2] 0.121 | [3] -0.087

RPS3A (UniProt D6R9B6)
inactive: saracatinib -0.125 | sotrastaurin 0.202 | Tubastatin A 0.051 | [2] -0.086

RBM48 isoform 2 (UniProt Q5RL73)
inactive: sotrastaurin -0.001 | alvocidib -0.011 | Tubastatin A 0.016 | [1] -0.065

RNF41 (UniProt Q9H4P4)
inactive: rucaparib -0.087 | encorafenib -0.016

RPS6KA3 (UniProt P51812)
inactive: saracatinib 0.021 | sotrastaurin -0.049 | alvocidib -0.046 | Tubastatin A 0.019 | defactinib -0.148 | rucaparib 0.006 | [2] -0.049 | encorafenib -0.01 | [3] -0.027

RAB3IL1 (UniProt E9PK89)
inactive: sotrastaurin -0.082 | alvocidib 0.009 | Tubastatin A -0.095 | [1] -0.011 | defactinib -0.016 | rucaparib -0.074 | encorafenib 0.084 | [3] 0.045

RBMY1E (UniProt A6NEQ0)
Sequence of UniProt A6NEQ0 (A6NEQ0 whole entry, looked up): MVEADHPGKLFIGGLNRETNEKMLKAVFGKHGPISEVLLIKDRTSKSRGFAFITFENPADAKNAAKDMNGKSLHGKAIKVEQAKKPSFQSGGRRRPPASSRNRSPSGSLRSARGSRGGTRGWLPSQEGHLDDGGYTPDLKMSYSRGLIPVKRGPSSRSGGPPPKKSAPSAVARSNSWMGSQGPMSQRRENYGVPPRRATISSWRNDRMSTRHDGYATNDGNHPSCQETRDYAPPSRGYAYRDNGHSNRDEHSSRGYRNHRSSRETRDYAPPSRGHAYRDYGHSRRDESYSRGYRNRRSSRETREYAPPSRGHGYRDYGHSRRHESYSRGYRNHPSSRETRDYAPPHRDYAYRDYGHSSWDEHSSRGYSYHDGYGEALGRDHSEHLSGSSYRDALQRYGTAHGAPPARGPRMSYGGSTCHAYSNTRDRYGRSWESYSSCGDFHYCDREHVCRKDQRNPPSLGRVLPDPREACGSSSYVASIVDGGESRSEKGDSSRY
inactive: alvocidib -0.015 | Tubastatin A 0.016 | [1] -0.049 | rucaparib -0.055 | encorafenib 0.182

SAP30 (UniProt O75446)
Sequence of UniProt O75446 (O75446 whole entry, looked up): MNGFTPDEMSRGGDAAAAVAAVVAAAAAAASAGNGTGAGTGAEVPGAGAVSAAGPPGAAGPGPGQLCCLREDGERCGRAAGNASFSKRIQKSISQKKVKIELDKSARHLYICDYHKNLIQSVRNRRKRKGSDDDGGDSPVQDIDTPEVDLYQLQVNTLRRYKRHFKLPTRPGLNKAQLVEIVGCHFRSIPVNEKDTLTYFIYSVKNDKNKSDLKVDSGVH
inactive: saracatinib -0.018 | sotrastaurin -0.185 | alvocidib -0.035 | [1] 0.121 | defactinib -0.003 | [2] 0.014 | [3] 0.044

RAB3D (UniProt O95716)
Sequence of UniProt O95716 (O95716 whole entry, looked up): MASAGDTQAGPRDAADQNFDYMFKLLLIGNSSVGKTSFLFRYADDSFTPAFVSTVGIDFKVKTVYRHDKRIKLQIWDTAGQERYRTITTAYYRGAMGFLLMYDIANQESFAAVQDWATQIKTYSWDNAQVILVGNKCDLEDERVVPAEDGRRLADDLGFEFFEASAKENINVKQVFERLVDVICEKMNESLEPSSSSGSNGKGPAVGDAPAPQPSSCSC
inactive: saracatinib 0.295 | alvocidib 0.126 | Tubastatin A 0.024 | [1] 0.022 | defactinib 0.064 | rucaparib -0.021 | [2] -0.016 | encorafenib -0.043 | [3] -0.094

SF3B5 (UniProt Q9BWJ5)
inactive: saracatinib -0.382 | sotrastaurin 0.055 | Tubastatin A 0.048 | [1] 0.023 | defactinib -0.039 | rucaparib 0.086 | [2] -0.015 | encorafenib -0.025 | [3] 0.061

RBM6 (UniProt P78332)
Sequence of UniProt P78332 (P78332 whole entry, looked up): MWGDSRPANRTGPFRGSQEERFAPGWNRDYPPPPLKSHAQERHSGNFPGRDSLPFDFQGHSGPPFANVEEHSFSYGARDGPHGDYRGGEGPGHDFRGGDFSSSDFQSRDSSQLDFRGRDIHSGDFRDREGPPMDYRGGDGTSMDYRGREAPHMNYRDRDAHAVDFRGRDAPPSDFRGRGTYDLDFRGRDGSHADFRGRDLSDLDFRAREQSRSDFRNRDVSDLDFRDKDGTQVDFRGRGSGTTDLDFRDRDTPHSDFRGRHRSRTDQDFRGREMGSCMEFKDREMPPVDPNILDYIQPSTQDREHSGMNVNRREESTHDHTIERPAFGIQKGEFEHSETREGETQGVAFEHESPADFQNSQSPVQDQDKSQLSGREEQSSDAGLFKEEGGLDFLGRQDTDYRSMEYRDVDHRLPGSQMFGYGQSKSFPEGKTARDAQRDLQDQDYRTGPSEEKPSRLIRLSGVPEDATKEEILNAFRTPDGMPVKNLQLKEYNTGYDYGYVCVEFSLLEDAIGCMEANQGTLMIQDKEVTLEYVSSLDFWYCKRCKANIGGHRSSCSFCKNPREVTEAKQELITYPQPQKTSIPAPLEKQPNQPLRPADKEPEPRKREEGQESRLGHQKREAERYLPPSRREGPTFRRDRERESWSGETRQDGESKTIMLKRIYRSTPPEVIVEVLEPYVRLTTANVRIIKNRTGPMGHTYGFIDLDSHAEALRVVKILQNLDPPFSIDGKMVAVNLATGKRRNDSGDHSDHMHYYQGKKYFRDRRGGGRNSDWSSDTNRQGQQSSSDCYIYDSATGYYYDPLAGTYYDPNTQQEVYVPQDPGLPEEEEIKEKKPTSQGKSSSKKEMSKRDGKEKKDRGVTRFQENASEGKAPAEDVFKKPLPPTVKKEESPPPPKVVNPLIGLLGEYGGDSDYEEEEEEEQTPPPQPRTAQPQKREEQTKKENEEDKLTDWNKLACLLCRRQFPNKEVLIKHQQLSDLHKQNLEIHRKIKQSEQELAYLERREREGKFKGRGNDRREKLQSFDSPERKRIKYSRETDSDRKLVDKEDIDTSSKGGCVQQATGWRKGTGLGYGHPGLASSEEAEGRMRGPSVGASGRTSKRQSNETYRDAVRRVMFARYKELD
inactive: saracatinib -0.032 | sotrastaurin -0.077 | alvocidib -0.073 | Tubastatin A -0.077 | [2] 0.247

S100A10 (UniProt P60903)
inactive: sotrastaurin -0.147 | alvocidib -0.293 | Tubastatin A 0.195 | rucaparib -0.038 | encorafenib -0.293

From the supplement of paper PMC10849652
